The text below walks through data of PubChem BioAssay.

SMILES strings stand for the structures. Active and inactive are the calls of the source.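 Rule for the calls, unless noted: active = compounds whose cell count with miR-34 switched on is under 0.7 times the count with it off; inactive = the rest.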

Experiment [1] is described as follows: liver-stage malaria parasite growth inhibition, primary screen, cell-based, HepG2, luciferase luminescence, HepG2 viability (AID 624349; in the data active = parasite load remaining mostly below about 12%, no sharp cut-off; inactive = mostly above about 10%;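 note: 100% = mean of DMSO negative control wells on the same plate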). The settings on record: P. berghei liver stage in HepG2, luciferase luminescence, concentration not given here; parasite load remaining: stronger effect = lower value; viability: measured here: HepG2 viability without parasites.
The nature of experiment [2]: sensitizers of A549 cells to miR-34 induction, primary screen, imaging, A549 dox-inducible miR-34, nuclei and caspase counts (AID 1347080). The settings on record: A549 miR-34 inducible, Hoechst nuclei count, 48 h.
A short description of experiment [3]: survival rescue of mitochondrial mutant cells in low glucose, primary screen, MELAS cybrids, Rieske KO mouse fibroblasts, CellTiter-Glo (AID 1508586;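 active = mean z-score across replicates of 1.96 or higher in either the MELAS or the Rieske mutant cell line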;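 note: z relative to plate mean and SD of compound and empty wells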). (Cellular ATP, detected with luciferase, serves as a proxy for viable cell number.)
Experiment [4] can be described thus: viability rescue of complex I mutant cybrids, primary screen, cell-based, galactose medium, ATP luminescence (AID 1645843;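 active = z-score of at least 1.8 in each of two replicates, scored against plate mean and spread of sample wells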;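 note: positive z means more ATP and so rescue of galactose-driven cybrid death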). Conditions: complex I mutant cybrid cells, 72 h, stronger effect = higher value.
The mark [5] stands for this setting: stronger effect = lower value, cell number ratio, induced over uninduced.
Where [6] appears, read: measured here: relative caspase fold change +Dox/-Dox.
Where [7] appears, read: measured here: total cells with miR-34 induction, stronger effect = lower value.
[8] abbreviates: measured here: total cells without miR-34 induction.
[9] abbreviates: MELAS cybrid survival, CellTiter-Glo 48 h, stronger effect = higher value.
[10] abbreviates: Rieske KO mouse fibroblast survival, CellTiter-Glo 72 h.

Usually viability stands for a per cent measure of how many cells are alive, often set against a control. Regarding `C[C@]1(OC(=O)/C=C/c2ccccc2)C[C@@H](O)[C@]2(O)C=CO[C@@H](O[C@@H]3O[C@H](CO)[C@@H](O)[C@H](O)[C@H]3O)[C@@H]21`, the parasite load remaining in experiment [1] is 121% (inactive). Besides, in experiment [1], the viability was found to be 74.8%. In addition, the results for the fold change in experiment [2] (setting [5]) and in experiment [2] (setting [6]) were 0.943 (inactive) and 0.61, respectively. Moreover, the cell count in experiment [2] (setting [7]) was found to be 9240; in experiment [2] (setting [8]), 9800.
In the case of `CON=C1C[C@]2(C[C@@H]3C[C@@H](C/C=C(\C)C[C@@H](C)/C=C/C=C4\CO[C@@H]5[C@H](O)C(C)=C[C@@H](C(=O)O3)[C@]45O)O2)O[C@H](/C(C)=C/C(C)C)[C@H]1C`, the fold change is 1 (inactive) in experiment [2] (setting [5]) and 0.955 in experiment [2] (setting [6]). For the same compound, the cell count in experiment [2] (setting [7]) and in experiment [2] (setting [8]) was 3250 throughout.
As to `CCN(CC)CCNC(=O)c1c(C)[nH]c(C=C2C(=O)Nc3ccc(F)cc32)c1C`, the fold change was 0.743 (inactive) in experiment [2] (setting [5]) and 1.2 in experiment [2] (setting [6]). Besides, the cell count in experiment [2] (setting [7]) came to 2230; in experiment [2] (setting [8]), 3000. In addition, the z-score is -0.621 (inactive) in experiment [3] (setting [9]) and -1.61 in experiment [3] (setting [10]).
Consider `CC(=O)O[C@]1(C(C)=O)CC[C@H]2[C@@H]3C=C(C)C4=CC(=O)CC[C@@H]4[C@H]3CC[C@@]21C`, for which, in experiment [1], the parasite load remaining was 85.6% (inactive). For the same compound, the viability in experiment [1] is 73.5%. For the same compound, the values for the fold change in experiment [2] (setting [5]) and in experiment [2] (setting [6]) were 0.942 (inactive) and 0.745, respectively. Moreover, the cell count in experiment [2] (setting [7]) came to 8790; in experiment [2] (setting [8]), 9330. Also, the results for the z-score in experiment [3] (setting [9]) and in experiment [3] (setting [10]) were -0.763 (inactive) and -0.219, respectively.
As to `CC(=O)O[C@@]12COC1CC(O)[C@@]1(C)C(=O)C(O)C3=C(C)C(OC(=O)C(O)C(NC(=O)OC(C)(C)C)c4ccccc4)C[C@](O)(C(OC(=O)c4ccccc4)C21)C3(C)C` (some centres not stated), the fold change in experiment [2] (setting [5]) was 1.14 (inactive); in experiment [2] (setting [6]) it was 1.25. In addition, the cell count in experiment [2] (setting [7]) is 3410; in experiment [2] (setting [8]), 2990. The z-score in experiment [4] is -1.09 (inactive).
As to `CO[C@@]1(NC(=O)[C@H](C(=O)O)c2ccc(O)cc2)C(=O)N2C(C(=O)O)=C(CSc3nnnn3C)CO[C@@H]21`, the parasite load remaining in experiment [1] is 81.8% (inactive). In experiment [1], this compound displayed a viability of 98.4%. The fold change in experiment [2] (setting [5]) was 0.861 (inactive); in experiment [2] (setting [6]) it was 1.17. The results for the cell count in experiment [2] (setting [7]) and in experiment [2] (setting [8]) were 8980 and 10400, respectively. The values for the z-score in experiment [3] (setting [9]) and in experiment [3] (setting [10]) were 0.452 (inactive) and -0.352, respectively.
